Shown are actives, neighbours in structure and some others; about 4.2% of the full set was active somewhere.
GDH-TPI counter – GDH-TPI coupling enzyme inhibitors, primary screen, artefact control for M. tuberculosis FBA inhibitor project, biochemical, absorbance, full deck; GDH-TPI coupled enzyme counterscreen, NADH absorbance; inhibition, % at 4.8 µM; actives 1.2% (n = 360,000); in the data active = inhibition above about 30%
PrPC TRFRET – inhibitors of human cell surface prion protein PrPC, primary screen, cell-based, TR-FRET; Major prion protein (Homo sapiens), P04156; inhibition, % at 13.8 µM; actives 0.43% (n = 370,000); AID 720596, 2013; TR-FRET read-out; in the data active = inhibition above about 24%
BJeLR lethal – MLPCN primary cell-based screen for lethality selective to Ras in HRASV12 cells | BJeLR (HRASV12) viability, CellTiter-Glo ATP luminescence, 48 h | inhibition, % (no concentration beside the values) | actives 0.17% (n = 300,000) | AID 1554, 2009; in the data active = inhibition above about 50%
Mtb FBA inh – Mtb FBA enzyme inhibitors, primary screen, biochemical, fluorescence, strain H37Rv | Fructose-bisphosphate aldolase (Mycobacterium tuberculosis (strain ATCC 25618 / H37Rv)), … | purified M. tuberculosis FBA, fluorescence read-out | inhibition, % at 1 µM | actives 2.3% (n = 360,000); in the data active = inhibition above about 27%
RecA splice inh – Mtb RecA intein splicing inhibitors, primary screen, biochemical, fluorescence, HTS | Protein RecA (Mycobacterium tuberculosis (strain ATCC 25618 / H37Rv)), P9WHJ3 | cell-free RecA intein splicing | inhibition, % (no concentration beside the values) | actives 0.75% (n = 290,000) | AID 2221, 2009; in the data active = inhibition above about 30%
PrPC TRFRET cf – confirmation of inhibitors of cell surface human prion protein, confirmation, cell-based, TR-FRET; shares compounds with PrPC TRFRET; cell surface PrPC level; inhibition, % at 13.8 µM; actives 65% (n = 1,500); AID 743200, 2013; in the data active = inhibition above about 25%
LD9 cytotox – cytotoxicity in LD9 cells, cytotoxicity control for cell surface PrPc inhibitor project, cell-based, luminescence, high throughput; inhibition, % at 13.8 µM; luminescence viability; shares compounds with PrPC TRFRET; AID 743201, 2013; actives 29% (n = 1,500); in the data active = inhibition above about 9.5%
Numbers stand for hits; n = inactive; x = no result given.

SMILES	GDH-TPI counter	PrPC TRFRET	BJeLR lethal	Mtb FBA inh	RecA splice inh	PrPC TRFRET cf	LD9 cytotox
COCc1cc(C)nc(SCc2ccccc2Cl)c1C#N	n	25	n	n	n	n	n
CCOc1ccc(/C(O)=C2/C(=O)C(=O)N(c3ccccn3)C2c2ccc(F)cc2)c(C)c1 (stereo unspecified)	n	29	n	n	n	63	n
COCCN=C1S/C(=C\c2cc(C)n(-c3ccc(F)cc3F)c2C)C(=O)N1C	x	n	x	x	x	x	x
COc1ccc(NC(=O)c2cc(-c3ccc(F)cc3C)n[nH]2)cc1OC	n	25.0	x	n	x	n	n
C=CCNc1sc(C(=O)c2ccc(Br)s2)c(N)c1C#N	n	n	n	n	n	x	x
O=C(NCc1ccccc1)[C@@H]1CCCN1C(=O)[C@H]1CCCN1C(=O)c1cccs1	x	n	x	x	x	x	x
COC(=O)CCC1NC(=O)C(Cc2c[nH]c3ccccc23)NC(=O)C2CC(=O)OC(C)C(NC(=O)C(C)NC(=O)C3CCCN3C(=O)C3CCCN3C(=O)C(C)NC(C)=O)C(=O)NC(CC(C)C)C(=O)NC(CCCCNC(=O)CCC(C(=O)NC(Cc3ccc(O)cc3)C(=O)O)NC1=O)C(=O)NC(Cc1c[nH]c3ccccc13)C(=O)N1CCCC1C(=O)NC(CO)C(=O)N2 (stereo unspecified)	x	n	x	x	x	x	x
COC(=O)CSc1nnc(-c2cc(-c3ccccc3)n[nH]2)n1N	x	n	x	x	x	x	x
Cc1cc(Br)cn2c(Cc3ccccc3)c(-c3ccco3)nc12	x	35	x	n	x	50	n
O=C(O)c1cc(-c2ccc(/C=N/Nc3ccc([N+](=O)[O-])cn3)o2)ccc1Cl	n	n	n	n	x	x	x
Cc1cc(Br)cn2c(Cc3ccsc3)c(-c3ccco3)nc12	x	30	x	n	x	43	n
NS(=O)(=O)c1ccc(NC(=S)NC(=O)/C=C/c2cccs2)cc1	n	n	n	n	n	x	x
CCN(C(=O)CN1C(=O)S/C(=C\c2cccc(Cl)c2)C1=O)C1CCS(=O)(=O)C1 (stereo unspecified)	n	n	n	n	n	x	x
CN1/C(=C\C(=S)NC(=O)c2cccc(Br)c2)C(C)(C)c2ccccc21	n	25	n	n	n	30	16
COc1cc2c(C#N)c(N3CCc4ccccc4C3)nc(N)c2c(N)n1	n	n	n	n	n	x	x
Cc1cccc(NC(=O)CCc2nc3sc4c(c3c(=O)[nH]2)CCCC4)c1	n	n	n	n	n	x	x
Cc1ccccc1CN1CCCCC(NC(=O)c2ccccc2C(F)(F)F)C1=O (stereo unspecified)	x	n	x	x	x	x	x
COc1ccc(C(C)(C)C)cc1NC(=O)Nc1ccc2c(c1)OCO2	n	24.9	n	n	n	n	n
COc1cc(-n2c(C)nc3cc(C(=O)N4CCCC4)ccc32)cc(OC)c1OC	x	n	x	x	x	x	x
Cc1ccc(C(=O)n2c(N)nc3ccccc32)cc1	n	24.9	n	n	n	n	n
Nc1nc(F)nc2c1ncn2[C@@H]1O[C@H](CO)[C@@H](O)[C@H]1O	n	44.9	96.8	n	n	43.6	54.4
CC1=C(O)C(=O)C=C2C1=CC=C1C2(C)CCC2(C)C3CC(C)(C(=O)O)CCC3(C)CCC12C (stereo unspecified)	n	62	x	n	x	89	98
COc1ccc(-c2csc(NC(=O)c3ccccc3NS(=O)(=O)c3ccc(F)c(F)c3)n2)cc1	n	32	n	n	n	44	38
CCOc1ccc(-n2nc3c(=S)[nH]nc(C)c3c2C)cc1	n	91.9	n	n	n	124.9	n
Cc1ccc(CSC(Nc2ccc(F)cc2)=C(C#N)C#N)cc1	n	33	n	n	n	36	25
SMILES	GDH-TPI counter	PrPC TRFRET	BJeLR lethal	Mtb FBA inh	RecA splice inh	PrPC TRFRET cf	LD9 cytotox
CN1C(=O)C(C)(C)c2cc(S(=O)(=O)N3CCCC(C(=O)NCc4ccc(F)cc4)C3)ccc21 (stereo unspecified)	n	29	n	n	n	40	n
CCOCCCn1c(-c2ccc(Cl)cc2)n[nH]c1=S	n	n	n	n	n	x	x
COc1ccc(-c2nc3c(C)cc(Br)cn3c2Cc2cccc(Cl)c2)cc1OC	x	25.9	x	n	x	62.5	n
CN1CCN(CCCNC(=O)c2ccc(/C=C3/Sc4ccccc4N(Cc4cccc(Cl)c4)C3=O)cc2)CC1	n	n	n	n	n	x	x
CSc1nc2ccc(NC(=O)c3cccs3)cc2s1	n	25	x	n	x	25	n
O=C(CSc1ccc([N+](=O)[O-])cn1)Nc1ccc2c(c1)OCCO2	n	41	n	n	n	n	n
COc1ccc2c(c1)CCCN2C(=O)C1CCCN(S(=O)(=O)c2cccc3cccnc23)C1 (stereo unspecified)	x	n	x	x	x	x	x
O=C(CSc1nc2ccccc2c(=O)[nH]1)Nc1ccc(C(=O)O)cc1	n	n	n	n	n	x	x
COc1ccc2c(=O)cc(C(=O)O)oc2c1	n	n	n	n	n	x	x
Cc1occc1C(=O)N1CCN(C(=O)C2CCCO2)CC1 (stereo unspecified)	n	47.1	n	n	n	n	n
S=c1nc[nH]c2c1[nH]c1ccccc12	n	135.3	n	n	n	141.8	n
Cc1ccc(OCc2cc(C(=O)NCc3cn4ccccc4n3)no2)cc1C	n	43	n	n	n	39	n
O=C(N/N=C/c1ccc(F)c(F)c1)c1cc2c(s1)-c1ccccc1CC2	n	n	n	n	n	x	x
O=S1(=O)c2ccc(N3CC[C@@H](O)C3)cc2O[C@H]2CCN1C2	x	n	x	x	x	x	x
COc1cc2nc(C3CCC3)n(NC(=O)c3ccco3)c(=O)c2cc1OC	n	41.4	n	n	n	36.9	n
NS(=O)(=O)c1ccc(NC(=O)CSc2nc3ccccc3c(=O)n2-c2ccc(Br)cc2)cc1	x	33.6	x	x	x	n	n
Cc1[nH]n(-c2ccccc2)c(=O)c1/C=N/NC(=O)C(C)C	n	28.8	n	n	n	42.6	n
COC(=O)C1=C(C)N(CC(C)C)C(=S)NC1c1ccc(-c2ccccc2)cc1 (stereo unspecified)	x	25.0	x	x	x	n	n
CCOc1ccc(-n2nc3c(Cl)nnc(C)c3c2C)cc1	n	n	n	n	n	x	x
C=CCn1c(=O)c2ccccc2n2c(SCC(N)=O)nnc12	n	35.8	n	n	n	35.5	n
O=S1(=O)c2ccc(N3CCCC3)cc2Oc2ccccc2CN1Cc1cn(Cc2ccccc2C(F)(F)F)nn1	x	n	x	x	x	x	x
COc1ccc(OC(C)c2ccc(C#N)c(=O)[nH]2)cc1 (stereo unspecified)	n	n	n	n	n	x	x
CC1(Cc2cccc(F)c2)C(=O)Nc2ccc(S(=O)(=O)NC3CCCCC3)cc21 (stereo unspecified)	n	36	x	n	x	n	n
FC(F)(F)c1ccc2nc(CNc3nc(N4CCOCC4)nc4c3ncn4-c3ccsc3)[nH]c2c1	x	40.9	x	x	x	36.8	16.7
Cc1cccc2cc(C#N)c(SCC(=O)N3CC(=O)Nc4ccccc43)nc12	n	29.0	53.9	n	n	70.5	15.6
Cc1cc(O)c(C(C)C)cc1C1(c2cc(C(C)C)c(O)cc2C)OC(=O)c2ccccc21	n	25.1	n	n	n	n	n

Screening results as filed in PubChem BioAssay.
